BAZ2B inh: qHTS Assay for Inhibitors of BAZ2B | Bromodomain adjacent to zinc finger domain protein 2B (Homo sapiens), Q9UIF8 | AlphaScreen BAZ2B-H3K14Ac peptide displacement | Potency, µM (doses to about 114 µM), inactives show at the highest dose activity change, negative = inhibition, usual class: inhibitors | 360,000 compounds, 4.4% hits | AID 504333, 2011; note: % is set by controls: 0 for no effect and ±100 for the full control effect; nearly all actives have a fitted effect of over 60% in size
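Inhibition is scored as reduced AlphaScreen emission. The BAZ2B/b-H3(5-23)K14Ac complex (50 nM each) in PBS pH 7.4, 0.01% Tween-20 meets compound (up to 110 uM) for 30 min at RT before bead addition.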
PLK1 PBD block: qHTS for Inhibitors of PLK1-PDB (polo-like kinase 1 - polo-box domain): Primary Screen. Plk1 PBD binding of FITC phosphopeptide, fluorescence polarization. Potency, µM, for the others: max response, negative = inhibition, actives largely listed as inhibitors. 360,000 compounds, 2.8% hits. AID 720504, 2013; note: series mostly up to about 57 µM; % is set by controls: 0 for no effect and ±100 for the full control effect; nearly all actives have a fitted effect of over 65% in size
HP1b chromo inh: HTS for Inhibitors of HP1-beta Chromodomain Interactions with Methylated Histone Tails. Potency, µM (series often up to 114 µM), inactives show at the top dose activity change, negative = inhibition, hits mostly inhibitors. Chromobox protein homolog 1 (Homo sapiens), P83916. AlphaScreen HP1-beta / biotin-H3K9me3 peptide binding. 390,000 compounds, 0.56% hits; note: nearly all actives have a fitted effect of over 70% in size
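HP1-beta protein (50 nM final) preincubated 30 min at room temperature with biotinylated H3(1-18)K9me3 peptide (50 nM) in PBS pH 7.4, 0.01% Tween-20, then compound added for 30 min. AlphaScreen streptavidin donor/nickel chelate acceptor beads (10 ug/mL final), 30 min dark, luminescence read.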
G9a inh: qHTS Assay for Inhibitors of Histone Lysine Methyltransferase G9a; Potency, µM (series often up to 102 µM), for inactives: at the highest dose activity, negative = inhibition, most hits filed as inhibitors; G9a H3K9 monomethylation, AlphaScreen, 2 h; Histone-lysine N-methyltransferase EHMT2 (Homo sapiens), Q96KQ7; AID 504332, 2011; 350,000 compounds, 8.8% hits; note: % is set by controls: 0 for no effect and ±100 for the full control effect; nearly all actives have a fitted effect of over 75% in size
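Quantitative HTS format: methyltransferase activity on a biotin-tagged H3K9 peptide is measured by AlphaScreen, using a rabbit anti-monomethyl-H3K9 antibody with streptavidin donor and anti-IgG acceptor beads. Final levels are 20 nM enzyme, 500 nM peptide, 20 uM SAM; 2 h RT.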
JMJD2A Tudor: qHTS Assay for Inhibitors of JMJD2A-Tudor Domain | Lysine-specific demethylase 4A (Homo sapiens), O75164 | 390,000 compounds, 4.4% hits | AlphaScreen JMJD2A-Tudor / H3K4me3 peptide binding | Potency, µM (doses to about 114 µM), without a hit: at the top dose activity change, negative = inhibition, hits mostly inhibitors | AID 504339, 2011; note: % is set by controls: 0 for no effect and ±100 for the full control effect; nearly all actives have a fitted effect of over 50% in size
12-LOX inh: Primary qHTS assay for inhibitors of human arachidonate 12S-lipoxygenase (ALOX12): Round 2. 580,000 compounds, 1.1% hits. AID 1671190, 2021. Polyunsaturated fatty acid lipoxygenase ALOX12 (Homo sapiens), P18054. purified 12hLO, xylenol orange hydroperoxide absorbance. Potency, µM (series often up to 108 µM), inactives show top-dose activity change, negative = inhibition, actives largely listed as inhibitors; note: % is set by controls: 0 for no effect and ±100 for the full control effect
Target sequence (P18054 whole entry, looked up): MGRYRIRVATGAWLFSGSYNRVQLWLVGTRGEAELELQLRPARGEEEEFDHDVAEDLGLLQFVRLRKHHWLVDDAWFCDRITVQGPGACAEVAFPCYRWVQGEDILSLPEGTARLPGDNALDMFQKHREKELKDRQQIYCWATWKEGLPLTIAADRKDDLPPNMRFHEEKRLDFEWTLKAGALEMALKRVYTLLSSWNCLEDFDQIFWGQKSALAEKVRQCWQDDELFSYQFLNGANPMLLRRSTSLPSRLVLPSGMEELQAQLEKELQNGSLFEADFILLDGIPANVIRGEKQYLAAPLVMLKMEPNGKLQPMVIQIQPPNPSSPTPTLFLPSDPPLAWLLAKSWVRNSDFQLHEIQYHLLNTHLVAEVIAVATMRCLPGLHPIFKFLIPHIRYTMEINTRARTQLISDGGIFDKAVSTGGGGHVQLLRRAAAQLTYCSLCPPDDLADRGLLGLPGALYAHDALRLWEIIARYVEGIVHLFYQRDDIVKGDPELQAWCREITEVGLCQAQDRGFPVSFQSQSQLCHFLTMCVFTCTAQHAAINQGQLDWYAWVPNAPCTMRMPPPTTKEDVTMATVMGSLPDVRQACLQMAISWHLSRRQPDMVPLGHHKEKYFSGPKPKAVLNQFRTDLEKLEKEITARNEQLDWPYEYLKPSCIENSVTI
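Hydroperoxide product was detected by ferrous iron/xylenol orange as the 573 to 405 nm absorbance ratio. Arachidonic acid at 40 uM (final) was turned over for 30 min at room temperature by 150 nM human 12hLO, pH 7.0 Hepes buffer, after 15 min compound preincubation.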
An asterisk follows results filed as active; ? = inconclusive; nt = no result shown; ! = not active in a repeat; [ ] = another dose, or the depositor's remark. Shown are actives, neighbours in structure and some others; about 9% of the full set was active somewhere. Calls come from the whole dose curve; as a rule, active = well fitted curve in the direction sought with a large enough effect; inconclusive = small, poorly fitted or top-dose-only effect, or another doubt; inactive = no such curve, though single readings can be large; an effect the other way counts as inactive or inconclusive. Potency is the fitted concentration of half-maximal effect.

SMILES	BAZ2B inh	PLK1 PBD block	HP1b chromo inh	G9a inh	JMJD2A Tudor	12-LOX inh
O=C(CN1C(=O)c2ccccc2Sc2ncccc21)Nc1cccc(C(F)(F)F)c1	-16%	nt	2%	-31%[59 µM]	-19%	-28%
O=C(O)/C=C/C(=O)N1CCN(C(=O)/C=C/C(=O)O)CC1	-5%	-6%	-11%	-20%[59 µM]	?	?
CCOC(=O)c1ccc(N2C(=O)c3n[nH]c(-c4ccco4)c3C2c2ccccc2OC)cc1 (centres undefined)	nt	nt	-19%	13µM*	?	-22%
CC(NC(=O)c1ccccc1)c1nc2ccccc2n1Cc1ccccc1F (centres undefined)	-35%[57.1 µM]	nt	nt	50µM*	nt	-23%
CC1CCc2[nH]c3ccc(C(=O)N(C)CC(=O)Nc4ccccc4Cl)cc3c2C1 (centres undefined)	?	-1%	-37%	50µM*	?	?
COc1ccc(CNC(=O)CC(C)S(=O)(=O)c2ccc3c(c2)NC(=O)CO3)cc1 (centres undefined)	-20%	24µM*	53%	31%	-16%	-2%
Cc1ccc(/C=C/C(=O)OCC(=O)NCCN2C(=O)CSC2=O)cc1	-3%	-17%	22%	-13%	-4%	1%
Cc1ccccc1-n1nc(C(=O)O)c(C)c(C#N)c1=O	-1%	0%	50%	?	7%	?
CCOc1ccc(CC(=O)Nc2ccc3c(c2)N(C)C(=O)c2ccccc2S3)cc1OCC	-17%	nt	17%	1%[59 µM]	-33%	-22%
NC(=S)NN=C1C2CC3CC(C2)CC1C3	-11%	19µM*	-24%	14µM*	-17%	?
CC(C)c1noc(-c2cccn3c(CNC(=O)Cc4c[nH]c5ccccc45)nnc23)n1	nt	nt	nt	nt	nt	-5%
COc1ccc(CC(=O)Nc2c(C(=O)N3CCN(c4ncccn4)CC3)oc3ccccc23)cc1OC	-12%	-14%	37%	3%[59 µM]	-25%	-26%
COC(=O)c1ccc(NC(=S)NCc2ccco2)cc1	?	-14%	10%	50µM*	-21%	?
CCOC(=O)N1CCC(NC(=O)CCS(=O)(=O)c2ccc3c(c2)CCN3C(=O)CC)CC1	-2%	4%	29%	-33%	0%	-17%
CCN(C(=S)Nc1cccnc1)c1ccccc1	-17%	-8%	18%	-37%	-3%	-6%
COc1ccc(-c2nnc3n2-c2ccccc2SC3)cc1OC	?	-12%	45%	?	-23%	?
CCOc1ccccc1Oc1cn[nH]c1-c1ccc(OCC(=O)NN)cc1O	15%	-6%	2%	21%	-35%	14%
C[C@@H]1CCC(=O)N(CC[C@H](Sc2ccccc2)c2ccccc2)CC1	6%[57.1 µM]	-12%	117%	94%	23%	-13%
CCCS(=O)(=O)N1CCCC(C(=O)NCCCN2CCN(c3ccc(F)cc3)CC2)C1 (centres undefined)	-20%	-8%	11%	nt	-18%	-9%
COc1cc([N+](=O)[O-])cc(/C=N/NC(=O)Cn2nc(C)cc2C)c1O	71µM*	-3%	23%	-14%	79µM*	-1%
Cn1c(=O)n(C)c2cc(NC(=O)CCc3ccccc3)c(Br)cc21	50µM*	4%	30%	nt	-3%	4%
CC(NC(=O)c1cc2n(n1)CC(c1ccc(Cl)cc1)OC2)c1ccc(F)cc1 (centres undefined)	nt	nt	nt	nt	nt	-2%
COc1cccc(C2/C(=C(/O)c3ccc4c(c3)CC(C)O4)C(=O)C(=O)N2c2nnc(C)s2)c1 (centres undefined)	-25%	?	8%	40µM*	-34%	-20%
CC(C)n1cc2c(c1-c1ccccc1Cl)c(=O)n(C)c(=O)n2C	?	nt	-11%	?	-29%	-10%
CCCOC(=O)CSC1=C(C#N)C(c2ccccc2OCC)C(C#N)C(=O)N1 (centres undefined)	50µM*	-9%	?	?	-31%	-18%
SMILES	BAZ2B inh	PLK1 PBD block	HP1b chromo inh	G9a inh	JMJD2A Tudor	12-LOX inh
CN(C)C(=O)c1cnc(Sc2ncc(C(F)(F)F)cc2Cl)n1C	16%	-2%	54%	56µM*	6%	0%
Fc1ccc(/C=C2\CCCC3=C2N=C2SC=C(c4ccccc4)N2C3c2ccc(F)cc2)cc1 (centres undefined)	nt	nt	nt	nt	nt	22µM*
Cc1ccc(NCSc2ccc(Cl)cc2)cc1	nt	-18%	-10%[57 µM]	nt	-33%	-12%
COc1ccccc1-n1ccnc1SCC(=O)NCC1CCCO1 (centres undefined)	-3%[57.1 µM]	2%	24%	0%	8%	-2%
Cc1cccc(N2CCN(C(=O)CSc3ccsc3[N+](=O)[O-])CC2C)c1 (centres undefined)	40µM*	-5%	-36%	?	?	-9%
COc1ccc(N2CCN(C(=O)c3ccc(S(=O)(=O)N4CCCC4)cc3)CC2)cc1	-26%	-17%	-18%	79µM*	-31%	2%
COc1ccc(/C=C/C(=O)OCC(=O)N2CCc3ccccc32)cc1	9%	-10%	26%	?	-17%	0%
CC(=O)N1N=C(c2cccc([N+](=O)[O-])c2)OC1c1ccc(Cl)cc1Cl (centres undefined)	?	-3%	-19%	-24%	?	-11%
O=[N+]([O-])c1ccc(N/N=C/c2c[nH]c3ccccc23)c(S(=O)(=O)Nc2ccc(Cl)cc2)c1	45µM*	9%	?	?	28µM*	?
O=C1COc2ccc(C(=O)CSc3ccccc3C(=O)O)cc2N1	0%	-3%	40%	nt	-9%	-12%
CCN(CC)S(=O)(=O)c1ccc2c(c1)nc(SCC(=O)N1CCOCC1)n2-c1ccccc1OC	?	-1%	10%	32µM*	-11%	0%
S=C(c1ccc(-c2ccc(Br)cc2)o1)N1CCCCC1	-5%	-13%	-13%	79µM*	?	-30%
COc1ccc(CCNC(=O)Nc2ccccc2[N+](=O)[O-])cc1	-15%	?	-16%	50µM*	-32%	-16%
CCOCCCn1c(SCC(=O)N2CCOCC2)nc2ccccc2c1=O	-2%	-6%	35%	15%	-4%	0%
OCC1(CO)COC2(CCCC2)N1	4%	-7%	-6%	-5%[12.7 µM]	16µM*	6%
